Assay outcomes (PubChem)
hiPSC survival: enhancers of human iPSC single-cell survival; hiPSC single-cell survival, ATPlite luminescence; 100% = ROCK inhibitor wells, 0% = DMSO; survival enhancement, % at 20 µM; 0.044% of 360,000 active; in the data active = survival enhancement above about 18%;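 note: cells exposed to compounds for 16 hours before the ATP read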
H9c2 TAG inh: triacylglycerol accumulation inhibition. H9c2 cells, Nile Red lipid (TAG) fluorescence; cells loaded with 200 µM oleic acid. inhibition, % at 12.5 µM. 0.66% of 230,000 active;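 active = pattern-corrected inhibition of lipid staining of at least 50% with the nuclear-stain viability signal not falling by more than 50%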;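 note: 0% = DMSO wells and 100% = triacsin C control wells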
MIN6 prolif: inducers of beta-cell replication in MIN6 cells. MIN6 cells proliferation, ATPlite luminescence, 48 h; cells starved in 0.2% serum; 100% = growth in 10% serum. 0.29% of 330,000 active. proliferation, % at 10 µM;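 active = compounds whose signal lies at least 3.5 SD above the mean of all wells on their plate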;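 note: 0% = DMSO-treated cells in low-serum medium and 100% = 10% serum control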
H9c2 TAG conf: triacylglycerol accumulation inhibition, confirmation; shares compounds with H9c2 TAG inh; 71% of 990 active; H9c2 lipid accumulation, Nile Red fluorescence; cells loaded with 200 µM oleic acid; inhibition, % at 12.5 µM; AID 651629;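 active = mean inhibition across replicates of 40% or more; inactive = mean inhibition below 40%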;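 note: plate controls were DMSO only wells for no effect and Triacsin C treated wells for full effect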
* hit, by the source's call; . = not tested or not shown. Only some compounds are listed: those with a hit (about 0.71% of all), similar ones and a draw of the others.

SMILES	hiPSC survival	H9c2 TAG inh	MIN6 prolif	H9c2 TAG conf
CC(C)CC(N)c1csc(NC(=O)Nc2ccccc2-c2ccccc2)n1 (stereo unspecified)	-4.7	107.4	.	.
CC(=O)Nc1cc(-c2ccccc2CN(C)C)cn2c(-c3ccc(C(C)=O)cc3)cnc12	0.4	21.5	.	.
Cc1cccc(C(=O)N[C@H](C(=O)Nc2nnc(C3CC3)s2)C(C)C)c1	-0.7	-4.8	-1.0	.
CC(=NCCc1c(C)[nH]c2ccc(OCc3ccccc3)cc12)C1=C(O)CC(c2ccccc2)CC1=O (stereo unspecified)	-0.1	8.5	-5.2	.
CCC(C)c1ccc(S(=O)(=O)N2CCN(C(=O)CN3C(=O)NC(C)(C4CC4)C3=O)CC2)cc1 (stereo unspecified)	-3.0	-11.8	.	.
c1cc2c(cc1Oc1nc(N3CCOCC3)nc(N3CCOCC3)n1)OCO2	-2.2	59.2*	0.6	28.8
Cc1cc(C)c(S(=O)(=O)N(C)CC(=O)N2CCCC2)c(C)c1	0.8	-10.2	.	.
N/C(=N\c1nc2ccccc2o1)NC(=O)c1ccc(F)cc1	-2.0	65.9*	-0.3	44.6*
O=C(Nc1ccccc1)c1ccc(NCC2CCCO2)c(S(=O)(=O)N2CCOCC2)c1 (stereo unspecified)	0.7	65.6*	-1.1	46.2*
CCN(CC(=O)Nc1ccccc1OC)C(=O)CSCC(=O)Nc1cccc(C)c1	-0.3	0.1	.	.
NC(Cc1ccc(C(F)(F)F)cc1)c1csc(Nc2nncc3ccccc23)n1 (stereo unspecified)	-3.1	52.4*	.	67.8*
CC(C)c1ccc(NC(=O)Nc2nc(C(N)C3CCCCC3)cs2)cc1 (stereo unspecified)	-4.4	129.7*	.	132.7*
CCOC(=O)[C@]12CCCC=C1N(Cc1cccc3ccccc13)C(=O)[C@H](CC(=O)N1CCCCC1)C2	-0.8	.	.	.
CCOC(=O)[C@]12CCCC=C1N(Cc1ccc(Cl)cc1Cl)C(=O)[C@H](CC(=O)N1CCN(C(=O)C3CC3)CC1)C2	0.0	.	.	.
CC(C)Oc1cc(F)ccc1-c1cc(C(=O)NCc2ccccn2)[nH]n1	4.9	-19.2	.	.
CC(=O)Nc1cccc(-c2ccnc3c2CC(C)(C(=O)NCc2ccc(F)c(F)c2)O3)c1 (stereo unspecified)	0.4	30.8	.	.
COC(=O)[C@H]1C[C@H](OC(=O)NCc2ccco2)[C@@]2(O)CN(S(=O)(=O)c3ccc(C)cc3)CC2[C@H]1C(=O)OC (stereo partly specified)	2.9	14.1	.	.
O=C(NCCCN1CCOCC1)C1CC(=O)N(CCc2ccccc2)C1 (stereo unspecified)	0.4	-1.0	2.2	.
Cc1nc2c(ccc3nc(NC(=O)Cc4cccc5ccccc45)sc32)s1	1.1	51.0*	-6.3	57.9*
CC(NS(=O)(=O)c1cc2c3c(c1)CCN3C(=O)CC2)c1ccccc1 (stereo unspecified)	-3.1	36.5	.	.
NC(c1csc(Nc2ccc(C(=O)c3ccccc3)cc2)n1)C1CCCCC1 (stereo unspecified)	-3.0	56.8*	.	36.2
C[C@@H]1CN([C@@H](C)CO)C(=O)c2cc(-c3cccnc3)cnc2O[C@H]1CN(C)C(=O)c1cccc(F)c1	1.3	0.9	.	.
COC(=O)c1ccc(CNC(=O)c2ccccc2C(=O)NCC2(CBr)OCCO2)cc1	-3.3	1.8	.	.
COc1cc(NC(=O)c2ccco2)c(OC)cc1NC(=O)CCC(=O)Nc1cccc(C)c1C	0.1	55.9*	4.1	52.5*
OCCN1CCN(c2ncnc3c2ncn3[C@H]2CN(Cc3cccs3)C[C@@H](CO)O2)CC1	6.7	15.5	.	.
SMILES	hiPSC survival	H9c2 TAG inh	MIN6 prolif	H9c2 TAG conf
COC(C(=O)Nc1ccnn1C1CCN(Cc2ccc(Cl)s2)CC1)c1ccccc1 (stereo unspecified)	0.7	.	2.7	.
Oc1ccc(-c2n[nH]c(=S)n2Cc2ccccc2)cc1	-1.0	-2.7	-3.6	.
NC(c1csc(Nc2cc(NCCCO)ncn2)n1)c1ccccc1Cl (stereo unspecified)	-0.9	-1.5	.	.
O=C(N/N=C/c1ccc(-c2ccccc2Cl)o1)c1ccccc1	0.0	17.5	-3.1	.
Cc1cc(C)cc(-n2c3ccc(NC(=O)Cc4cccc5ccccc45)cc3c(=O)n2C)c1	-2.8	50.9*	.	49.6*
CC1(C(=O)NCc2cccs2)Cc2c(-c3ccc4c(c3)OCO4)ccnc2O1 (stereo unspecified)	-2.6	53.8*	.	51.9*
O=C1NC[C@H](CCCCN2CCN(CC3CCCCC3)C(=O)C2=O)N(CC2CCCCC2)C1=O	0.0	.	.	.
O=S(=O)(Nc1ccc(Cl)cn1)c1ccc(Cl)cc1	0.1	18.4	-2.9	.
COC(=O)CC1C(=O)NCCN1C(=O)c1ccc(S(=O)(=O)N2CCOCC2)cc1 (stereo unspecified)	0.6	61.2*	-1.2	7.2
Oc1cccc(/C=N/Nc2cc(N3CCOCC3)nc(N3CCOCC3)n2)c1	-2.2	121.1	-2.9	.
COc1cccc(C(=O)c2ccncc2C(=O)O)c1OC	-0.6	8.7	.	.
Cc1ccc(-c2nn(-c3ccccc3)cc2CSC(=N)N)cc1	-3.7	53.5*	-4.2	108.7*
Cc1cccc(CC(=O)NCCS(=O)(=O)N2CCN(c3ccccc3)CC2)c1	-2.5	26.8	.	.
CCN(CC)CCCNC(=O)C1c2ccccc2C(=O)N(CCOC)C1c1ccc(F)cc1 (stereo unspecified)	-0.8	-0.7	-0.2	.
COc1ccccc1C1=Nn2c(nnc2C2CCCCC2)SC1	1.8	0.2	-0.6	.
Cc1cc(C)cc(OCC(=O)NNC(=O)CC(C)c2ccccc2)c1 (stereo unspecified)	0.8	1.4	.	.
CCCCN(C)C(=O)c1ccc(Nc2nc(C(N)Cc3ccc(C(F)(F)F)cc3)cs2)nc1 (stereo unspecified)	-4.6	55.8*	.	71.1*
Cn1nnnc1Sc1ncnc2scc(-c3cccc(S(C)(=O)=O)c3)c12	-3.0	59.8*	-7.2	56.8*
COc1ccc(/C=N/N2CCN(c3ccncc3S(=O)(=O)N3CCCCC3)CC2)cc1	-3.4	17.7	1.2	.
Cc1cccc2cc(C#N)c(N3CCN(C)CC3)nc12	3.9	-11.6	0.7	.
CCC(=NCCc1c(C)[nH]c2ccc(OC(F)(F)F)cc12)C1=C(O)CC(c2ccccc2)CC1=O (stereo unspecified)	0.6	51.2*	-6.1	72.0*
O=C(CCC(=O)N1CCOc2ccc(Cl)cc21)NCCCN1CCC(Cc2ccccc2)CC1	-4.5	90.1*	-6.5	61.6*
O=C(NC(Cc1ccccc1)C(=O)N1CCN(c2ccc(F)cc2)CC1)c1ccccc1 (stereo unspecified)	-2.1	-5.9	.	.
CC1CN(Cc2ccccc2)C(=O)N(c2ccccc2)C1=O (stereo unspecified)	4.8	-36.3	.	.
O=[N+]([O-])c1nccn1C1C=CC(O)C(CO)O1 (stereo unspecified)	-1.6	.	.	.
CCN(Cc1ccccc1)S(=O)(=O)c1ccc(S(=O)(=O)N(Cc2cccc(OC)c2)CC2CCCO2)cc1 (stereo unspecified)	-0.8	.	-0.8	.
COc1ccc(C)c(-n2c(=O)n(Cc3ccccc3)c(=O)c3[nH]cnc32)c1	1.2	-6.4	1.1	.
COc1ccc(Cl)cc1-c1cc(C(=O)NCC2CCCCC2)[nH]n1	-2.2	53.5*	.	-5.7
Cc1cccc(NC(=S)N=Nc2c(O)[nH]c3ccccc23)c1	0.7	15.0	-6.4	.
